# Test results published in PubChem BioAssay (Tox21).
# Records with an inconclusive call do not appear. A number with no mark means an inactive call. Calls come from the whole dose curve; as a rule, active = well fitted cell-killing curve with a large enough effect in the repeat runs; inconclusive = weak or mixed curves, or effect the other way; inactive = no such curve, though single readings can be large or run the other way.
# Experiment: qHTS assay for small molecule activators of the heat shock response signaling pathway - cell viability counter screen (AID 743209); note: nearly all actives have a fitted effect of over 50% in size
# Conditions: HSE-bla HeLa viability, CellTiter-Glo luminescence, 5 h; series mostly up to 62.6 µM; activity change, negative = cytotoxicity: at the top concentration
# Source text: U.S. Tox21 Program National Center for Advancing Translational Sciences [NCATS] NIH Chemical Genomics Center [NCGC] U.S. Environmental Protection Agency [EPA] National Institutes of Environmental Health Sciences [NIEHS] National Toxicology Program [NTP] U.S. Food and Drug Administration [FDA] Tox21 Assay Overview: Various chemicals, environmental and physiological stress conditions may lead to the activation of heat shock response/ unfolded protein response (HSR/UPR). There are three heat shock transcription factors (HSFs) (HSF-1, -2, and -4) mediating transcriptional regulation of the human HSR. To identify the compounds that activate HSR signaling, HSE-bla HeLa cell line (Invitrogen, Carlsbad, CA, USA) containing a beta-lactamase reporter gene under the control of the heat shock response elements was used to screen Tox21 10K compound library. The cytotoxicity of the Tox21 compound library against the HSE-bla HeLa cell line was tested in parallel by measuring the cell viability using CellTiter-Glo assay (Promega, Madison, WI) in the same wells.
# Tox21 Assay Protocol Summary: The CellSensor HSE-bla HeLa cells (Invitrogen, Carlsbad, CA, USA) were dispensed at 1500 cells/6uL/well into 1536-well black wall/clear bottom plates using a Multidrop combi (Thermo Fisher Scientific, Waltham, MA) dispenser. After the assay plates were incubated at 37 C and 5% CO2 overnight, 23 nL of compounds dissolved in DMSO, positive controls or DMSO only was transferred to the assay plate by a Pintool station (Kalypsys, San Diego, CA). The plates were incubated at 37 C for 5 h. After 1 uL of LiveBLAzerTM B/G FRET substrate was added using a Flying Reagent Dispenser (FRD, Beckman Coulter, Indianapolis, IN, USA), the plates were incubated at room temperature for 2.5 h, and fluorescence intensity was measured by an Envision plate reader (PerkinElmer, Shelton, CT). For cell viability readout that measures cytotoxicity, 3 ul/well of CellTiter-Glo reagent was added into the assay plates using a FRD. After 30 min incubation at room temperature, the luminescence intensity in the plates was measured using a ViewLux (PerkinElmer) plate reader.
# % is set by controls: 0 for no effect and ±100 for the full control effect.
row,SMILES,"activity change, negative = cytotoxicity"
1,CC(=O)N[C@@H](CC(C)C)C(=O)O,14.5%
2,OCCN(CCO)c1ccccc1,-4.24%
3,Nc1ccc2ccccc2c1S(=O)(=O)O,-11% [at 81.1 µM]
4,COC(=O)c1ccc(OC)cc1,0.443%
5,CN(C)Cc1ccccc1,-2.93% [at 81.1 µM]
6,CCOc1ccccc1N,2.3%
7,O=[N+]([O-])c1nccn1CO[C@@H](CO)[C@H](O)CO,8.71%
8,O=C(O)CN(CCN(CC(=O)O)CC(=O)O)CCN(CC(=O)O)CC(=O)O,5.23% [at 29.1 µM]
9,Cn1cnc2c(F)c(Nc3ccc(Br)cc3Cl)c(C(=O)NOCCO)cc21,4.34%
10,CN(C)CC[C@@H](c1ccc(Cl)cc1)c1ccccn1,2.05%
11,CN1CCN(c2c(F)cc3c(=O)c(C(=O)O)cn4c3c2SCC4)CC1,-8.03%
12,C=CC(C)(O)CC/C=C(\C)CCC=C(C)C (stereo not given),-6.69%
13,COc1ccc(S(=O)(=O)Nc2nnc(CC(C)C)s2)cc1,-22.8%
14,CC(=O)O[C@H]1CC[C@@]2(C)C(=CC[C@@H]3[C@@H]2CC[C@]2(C)C(C(C)=O)=CC[C@@H]32)C1,-6.12%
15,CCC/C=C/CO,5.67%
16,CC1=C(CC(=O)O)c2cc(F)ccc2/C1=C\c1ccc(S(C)(=O)=O)cc1,-4.64%
17,OC[C@H]1O[C@@H](O[C@H]2[C@H](O)[C@@H](O)[C@H](O)O[C@@H]2CO)[C@H](O)[C@@H](O)[C@H]1O,21.2%
18,C[C@@H]1CN(c2c(F)c(F)c3c(=O)c(C(=O)O)cn(C4CC4)c3c2F)C[C@H](C)N1,-10.8% [at 29.1 µM]
19,C=C(C)C(=O)OCCOP(=O)(O)O,-3.31% [at 81.1 µM]
20,CC(C)CCCCCCc1ccc(OCCOCCO)cc1,10.7% [at 81.1 µM]

row,SMILES,"activity change, negative = cytotoxicity"
1,O=C1C=CC(=O)O1,-5.73% [at 81.1 µM]
2,CC(=O)Nc1ccc(C)c(Cl)c1,-5.31%
3,COC(=O)/C=C(/C)N,-6.75%
4,CCN1CC(CCN2CCOCC2)C(c2ccccc2)(c2ccccc2)C1=O (stereo not given),18.5%
5,OCc1ccccc1O,3.32%
6,COc1nc(C)nc(NC(=O)NS(=O)(=O)c2ccccc2OCCCl)n1,-1.54%
7,CCc1cc(Cl)c(OC)c(C(=O)NC[C@@H]2CCCN2CC)c1O,-7.99%
8,CC(C)NCC(O)COc1ccc(CCOCC2CC2)cc1 (stereo not given),13.2%
9,CCOC(=O)C1CC(=O)C(=C(O)C2CC2)C(=O)C1 (stereo not given),-0.853%
10,CCC(=O)O[C@]1(C(=O)SCF)[C@H](C)C[C@H]2[C@@H]3C[C@H](F)C4=CC(=O)C=C[C@]4(C)[C@@]3(F)[C@@H](O)C[C@@]21C,-2.57%
11,NC/C=C/C(=O)O,4.24%
12,OCc1c2ccccc2cc2ccccc12,11.2% [at 81.1 µM]
13,O=C(CCCl)NCc1ccccc1,14.3%
14,C=Cc1ccccc1,-3.39%
15,CCOC(=O)NCCC[Si](OCC)(OCC)OCC,6.28%
16,CCCCC1CCC(=O)O1 (stereo not given),-4.87%
17,CC(=O)OC(C)OC(C)=O,-1.61% [at 81.1 µM]
18,CC1(C)S[C@@H]2[C@H](NC(=O)C(C(=O)O)c3ccccc3)C(=O)N2[C@H]1C(=O)O (stereo not given in full),-9.22%
19,CS(=O)(=O)c1ccc([C@@H](O)[C@@H](CF)NC(=O)C(Cl)Cl)cc1,0.94%
20,C[C@@H](N)C(=O)O,-15.5%
